Experimental data from the supplement of paper PMC8728848.
Many of the other results were omitted from the sample, so the strongest signals are more common in it than they were.

Experiments:
Experiment in all cases: glycan array binding signal (z-score within array); higher = stronger binding
Settings in all cases: glycan notation: IUPAC condensed, linker removed
[1] = biological target: Fuc(a1-2)Gal(b1-3)GalNAc(b1-3)Gal
In short: (§1)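 Columns mapping to the same glycan were averaged after glycan names were converted to IUPAC-condensed notation. The data come from 3228 arrays in the Consortium for Functional Glycomics database, limited to those with an available protein sequence. Binding is reported as a within-array Z-score averaged across arrays of one protein sequence and across linkers.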

Fuc(a1-2)Gal(b1-3)GlcNAc = biological target: Fuc(a1-2)Gal(b1-3)GlcNAc
In short: as §1

[2] = biological target: Fuc(a1-2)Gal(b1-3)GlcNAc(b1-3)Gal(b1-4)Glc
In short: as §1

[3] = biological target: Fuc(a1-2)Gal(b1-3)GlcNAc6S
In short: as §1

Fuc(a1-2)Gal(b1-4)Glc6S = biological target: Fuc(a1-2)Gal(b1-4)Glc6S
In short: as §1

[4] = biological target: Fuc(a1-2)[Gal(a1-3)]Gal(b1-3)GalNAc
In short: as §1

[5] = biological target: Fuc(a1-2)[GalNAc(a1-3)]Gal(b1-3)GlcNAc(b1-6)GalNAc
In short: as §1

Fuc(a1-3)GlcNAc = biological target: Fuc(a1-3)GlcNAc
In short: as §1

Gal(a1-3)Gal(b1-3)GlcNAc = biological target: Gal(a1-3)Gal(b1-3)GlcNAc
In short: as §1

[6] = biological target: Gal(a1-3)Gal(b1-3)GlcNAc(b1-6)GalNAc
In short: as §1

[7] = biological target: Gal(a1-4)Gal(b1-3)GlcNAc(b1-2)Man(a1-3)[Gal(a1-4)Gal(b1-3)GlcNAc(b1-2)Man(a1-6)]Man(b1-4)GlcNAc(b1-4)GlcNAc
In short: as §1

Gal(a1-6)Glc = biological target: Gal(a1-6)Glc
In short: as §1

Gal(b1-3)Gal(b1-4)GlcNAc = biological target: Gal(b1-3)Gal(b1-4)GlcNAc
In short: as §1

[8] = biological target: Gal(b1-3)GlcNAc(b1-2)Man(a1-3)[Gal(b1-3)GlcNAc(b1-2)Man(a1-6)]Man(b1-4)GlcNAc(b1-4)GlcNAc
In short: as §1

[9] = biological target: Gal(b1-3)GlcNAc(b1-2)Man(a1-3)[GlcNAc(b1-4)][Gal(b1-3)GlcNAc(b1-2)Man(a1-6)]Man(b1-4)GlcNAc(b1-4)GlcNAc
In short: as §1

[10] = biological target: Gal(b1-3)GlcNAc(b1-3)Gal(b1-3)GlcNAc
In short: as §1

[11] = biological target: Gal(b1-3)[Neu5Ac(a2-6)]GlcNAc(b1-6)Gal(b1-4)Glc
In short: as §1

[12] = biological target: Gal(b1-4)GlcNAc(a1-6)Gal(b1-4)GlcNAc
In short: as §1

[13] = biological target: Gal(b1-4)GlcNAc(b1-2)Man(a1-3)Man(b1-4)GlcNAc(b1-4)GlcNAc
In short: as §1

[14] = biological target: Gal(b1-4)GlcNAc(b1-2)Man(a1-3)[Gal(b1-4)GlcNAc(b1-2)Man(a1-6)]Man(b1-4)GlcNAc(b1-4)GlcNAc
In short: as §1

[15] = biological target: Gal(b1-4)GlcNAc(b1-2)Man(a1-3)[Man(a1-6)]Man(b1-4)GlcNAc(b1-4)GlcNAc
In short: as §1

[16] = biological target: Gal(b1-4)GlcNAc(b1-3)Gal(b1-3)GalNAc
In short: as §1

[17] = biological target: Gal(b1-4)GlcNAc(b1-3)Gal(b1-4)GlcNAc(b1-3)GalNAc
In short: as §1

[18] = biological target: Gal(b1-4)GlcNAc(b1-3)Gal(b1-4)[Fuc(a1-3)]GlcNAc(b1-3)Gal(b1-4)[Fuc(a1-3)]GlcNAc
In short: as §1

[19] = biological target: Gal(b1-4)GlcNAc(b1-3)[Gal(b1-4)GlcNAc(b1-6)]Gal(b1-4)GlcNAc
In short: as §1

[20] = biological target: Gal(b1-4)GlcNAc(b1-3)[GlcNAc(b1-6)]Gal(b1-4)GlcNAc
In short: as §1

[21] = biological target: Gal(b1-4)GlcNAc(b1-6)[Gal(b1-3)]GalNAc
In short: as §1

Gal(b1-6)Gal = biological target: Gal(b1-6)Gal
In short: as §1

Gal3S(b1-3)GlcNAc = biological target: Gal3S(b1-3)GlcNAc
In short: as §1

Gal3S(b1-4)Glc = biological target: Gal3S(b1-4)Glc
In short: as §1

B1: AMA (Arum maculatun) (protein)
chain: MAKLLLLLLLPAIVGLAVPRSAAAVGSNYMLSGETLNTDGRLTNGELTLIMQVDCNLVLYHGGWQSNTANNGRDCKLTLTDFGELVIKSGTGSTVWSSGSKQSMKGNYAAVVHPEGRLVIYGPSVFKINPSGAGLNGLPLRNIPLTNNMLFSGQVLYGDGTLSARNHKLVMQGDCNMVLYGGKYGWQSNTHGNGKYCFAMLTHKGELVIRDDDFKSVWSSKSSSKQGDYVFILQDDSLAIIYGPAVFSTGSKKMISMVTN
glycan array binding signal (z-score) [1]: -0.21 | glycan array binding signal (z-score) (Fuc(a1-2)Gal(b1-3)GlcNAc): -0.176 | glycan array binding signal (z-score) [2]: -0.22 | glycan array binding signal (z-score) [3]: -0.207 | glycan array binding signal (z-score) (Fuc(a1-2)Gal(b1-4)Glc6S): -0.208 | glycan array binding signal (z-score) [4]: -0.211 | glycan array binding signal (z-score) [5]: -0.216 | glycan array binding signal (z-score) (Fuc(a1-3)GlcNAc): -0.221 | glycan array binding signal (z-score) (Gal(a1-3)Gal(b1-3)GlcNAc): -0.21 | glycan array binding signal (z-score) [6]: -0.216 | glycan array binding signal (z-score) [7]: 5.86 | glycan array binding signal (z-score) (Gal(a1-6)Glc): -0.214 | glycan array binding signal (z-score) (Gal(b1-3)Gal(b1-4)GlcNAc): -0.208 | glycan array binding signal (z-score) [8]: 3.15 | glycan array binding signal (z-score) [9]: -0.205 | glycan array binding signal (z-score) [10]: -0.207 | glycan array binding signal (z-score) [11]: -0.198 | glycan array binding signal (z-score) [12]: -0.215 | glycan array binding signal (z-score) [13]: -0.215 | glycan array binding signal (z-score) [14]: 3.36 | glycan array binding signal (z-score) [15]: 0.479 | glycan array binding signal (z-score) [16]: -0.219 | glycan array binding signal (z-score) [17]: -0.149 | glycan array binding signal (z-score) [18]: -0.209 | glycan array binding signal (z-score) [19]: -0.213 | glycan array binding signal (z-score) [20]: -0.227 | glycan array binding signal (z-score) [21]: -0.212 | glycan array binding signal (z-score) (Gal(b1-6)Gal): -0.208 | glycan array binding signal (z-score) (Gal3S(b1-3)GlcNAc): -0.209 | glycan array binding signal (z-score) (Gal3S(b1-4)Glc): -0.211
